One assay concerns IMR-90. Description: relative cell viability (ATPlite) vs untreated control (fraction); higher = less toxic. Conditions: 1 µM; 72 h. In general terms: ATP-based viability assays read luminescence as a measure of living cells.
Assay [1] concerns K562. Described as above. Conditions: 1 µM; 72 h.
For assay [2], the system named is K562. Kind of assay: relative cell viability (ATPlite) vs untreated control, with imatinib (fraction); higher = less toxic. The following applies: 1 µM; 72 h; imatinib 0.125 µM.

SMILES strings stand for the structures. ± gives the standard deviation of the averaged measurements.

For the compound `O=C1NC(=O)c2c1c1c3ccccc3n3c1c1c2c2ccccc2n1[C@H]1CC[C@@H]3O1`, the relative cell viability in the assay on IMR-90 worked out at 1.04 ± 0.092; in the assay on K562 [1] it was 0.872 ± 0.058; with K562 [2], 0.797 ± 0.069.

Take `COC(=O)[C@]1(O)C[C@@H]2O[C@@]1(C)n1c3ccccc3c3c4c(c5c6ccccc6n2c5c31)C(=O)NC4` [K-252a, Nocardiopsis sp.]: the relative cell viability with IMR-90 worked out at 0.668 ± 0.06; with K562 [1] it was 0.305 ± 0.26; in the assay with K562 [2] it was 0.363 ± 0.26.

With `O=S(=O)(c1c(O)c(Cl)cc(Cl)c1Cl)c1c(O)c(Cl)cc(Cl)c1Cl` [p38 MAP Kinase Inhibitor IV], the relative cell viability was 0.988 ± 0.073 in the assay on IMR-90, 0.813 ± 0.076 in the assay with K562 [1] and 0.762 ± 0.026 in the assay with K562 [2].

On to `O=[N+]([O-])/C=C/c1ccc2c(c1)OCO2` [Syk Inhibitor III], for which the relative cell viability came to 0.932 ± 0.087 in the assay with IMR-90, 0.819 ± 0.063 with K562 [1] and 0.753 ± 0.033 in the assay with K562 [2].

Take `NC(=NN=Cc1ccc(-c2cccc([N+](=O)[O-])c2)o1)N[N+](=O)[O-]` [ERK Inhibitor III]: the values for the relative cell viability in the assay with IMR-90, in the assay on K562 [1] and in the assay with K562 [2] were 1.01 ± 0.12, 0.937 ± 0.079 and 0.775 ± 0.053, respectively.

Take `COc1ccc2c(c1)/C(=C/c1cnc[nH]1)C(=O)N2`: the relative cell viability in the assay on IMR-90 amounted to 1.31 ± 0.26; with K562 [1], 0.907 ± 0.17; with K562 [2], 0.881 ± 0.08.

With `CC(C)(C)c1cc(C=C(C#N)C#N)cc(Br)c1O`, the relative cell viability came to 0.962 ± 0.047 in the assay on IMR-90, 1 ± 0.12 in the assay on K562 [1] and 0.847 ± 0.017 with K562 [2].

Values taken from the supplement of paper PMC4100887.
